# Screening data deposited in PubChem by Broad Institute.
# Many of the other results were omitted from the sample, so hits are more common in it than they were.
# IDE exosite FP – exo-site inhibitors of human IDE, primary screen, biochemical, fluorescence anisotropy, probe displacement. purified IDE, FL-6b probe fluorescence polarization; stronger effect = lower value. z-score at 20 µM. 17,000 tested, 6.3% active;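 active means z-score of -3 or lower, meaning strong loss of probe binding signal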;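 further: His-tagged human IDE residues 42-1019 made in E. coli with 30 nM FL-6b probe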
# Hits are given with their value; - = inactive.
SMILES,IDE exosite FP
CS(=O)(=O)N1[C@H](C#N)[C@@H](c2ccc(C#Cc3cccc(F)c3)cc2)[C@H]1CO,-
COCC#Cc1ccc([C@@H]2[C@H]3CN(C(=O)NC4CCCC4)CCCCN3[C@H]2CO)cc1,-
Cn1cnc(S(=O)(=O)N2CCCCN3[C@H](C2)[C@H](c2ccc(C4=CCCCC4)cc2)[C@@H]3CO)c1,-
CC(C)N(C[C@H]1[C@@H](c2ccccc2)[C@@H](CO)N1CC1CC1)C(=O)C1CCC1,-
C[C@@H]1COCn2nncc2CC[C@H](Cc2cccc(Cl)c2)C(=O)N1,-
O=C(Nc1ccccc1F)N1[C@@H]2CNC[C@H]1C2c1ccc(-c2ccccc2)cc1 (stereo partly specified),-
CS(=O)(=O)N1CC(=O)N2[C@H](C1)[C@H](c1ccc(C#Cc3cccc(F)c3)cc1)[C@@H]2CO,-8.4
CC(=O)NC[C@H]1[C@H](c2ccc(-c3cccc(F)c3)cc2)[C@H](CO)N1C(C)=O,-
COc1ccccc1-c1ccc([C@@H]2[C@@H](C#N)N[C@@H]2CO)cc1,-8.9
C[C@@H]1CCCCO[C@@H](CN(C)C(=O)Nc2ccccc2)[C@@H](C)CN([C@@H](C)CO)C(=O)c2cc(NC(=O)Nc3ccccc3)ccc2O1,-
O=C(C1CCOCC1)N1CC(=O)N2[C@@H](CO)[C@H](c3ccc(C#Cc4cccc(F)c4)cc3)[C@@H]2C1,-6.6
CCCC#Cc1ccc([C@@H]2[C@H](CO)N3CCCCN(Cc4cncnc4)C[C@@H]23)cc1,-
O=C(C[C@H]1C[C@H]2c3cc(NC(=O)c4ccc5c(c4)OCO5)ccc3O[C@H]2[C@@H](CO)O1)NCCN1CCCCC1,-
CN(C[C@@H]1N[C@H](CO)[C@@H]1c1ccccc1)C(=O)c1ccccc1F,-
CCS(=O)(=O)Nc1ccc2c(c1)C(=O)N(C)C[C@@H](OC)[C@@H](C)CN(C(=O)c1ccc3c(c1)OCO3)[C@H](C)CO2,-
C[C@@H](NC(=O)C[C@H]1CC[C@@H]2[C@@H](COc3ccc(NC(=O)C4CCOCC4)cc3C(=O)N2C)O1)c1ccccc1,-
OC[C@@H]1[C@H](c2ccc(-c3ccc(F)cc3)cc2)[C@H]2CN(Cc3ccccn3)CCCCN12,-
CC(C)NC(=O)N1CC(=O)N2[C@H](CO)[C@@H](c3ccc(/C=C/c4ccccc4)cc3)[C@@H]2C1,-3.3
Cc1ccccc1S(=O)(=O)N1CC(=O)N2[C@@H](CO)[C@H](c3ccc(C#Cc4ccccc4)cc3)[C@@H]2C1,-
COc1ccccc1-c1ccc([C@@H]2[C@@H](C#N)N(C(=O)C3CCOCC3)[C@H]2CO)cc1,-9.8
CN(C)CC#Cc1ccc([C@@H]2[C@@H](CO)N3CCCCN(C(=O)C4CCC4)C[C@@H]23)cc1,-
CO[C@H]1CC[C@H]2CCOc3c(C#N)cccc3C(=O)N(C)CCCC(=O)N(C)C[C@H]1O2,-
O=C(c1ccccn1)N1CC(=O)N2[C@H](CO)[C@@H](c3ccc(C#CCc4ccccc4)cc3)[C@@H]2C1,-
O=C(CN1CCOCC1)N1CCCCN2[C@H](C1)[C@H](c1ccc(-c3ccccc3)cc1)[C@@H]2CO,-
O=C(NC1CCCCC1)N1CC(=O)N2[C@H](CO)[C@H](c3ccc(-c4cccc(F)c4)cc3)[C@H]2C1,-12.7
SMILES,IDE exosite FP
C[C@@H]1COCn2nncc2CC[C@H](Cc2ccc(-c3ccccc3)cc2)C(=O)N1,-
O=C(Nc1ccc(F)cc1)N1CC(=O)N2[C@@H](CO)[C@@H](c3ccc(-c4ccccc4)cc3)[C@@H]2C1,-
CN1C(=O)c2cc(NS(C)(=O)=O)ccc2OC[C@H]2O[C@@H](CC(=O)NCc3ccccc3)CC[C@@H]21,-
COc1ccccc1-c1ccccc1[C@@H]1[C@@H](C#N)N(C(=O)C2CCC2)[C@@H]1CO,-
COCC(=O)NC[C@H]1N[C@H](CO)[C@@H]1c1ccc(C2=CCCCC2)cc1,-
C[C@@H]1CCCCO[C@H](CN(C)Cc2ccc(C(=O)O)cc2)[C@H](C)CN([C@H](C)CO)C(=O)c2cc(N(C)C)ccc2O1,-
COc1ccc(C[C@H]2CCn3cc(nn3)COC[C@H](c3ccccc3)NC2=O)cc1,-
CN1C[C@@H](O)COC[C@@H]2O[C@H](CC(=O)NC3CCCC3)CC[C@H]21,-
CCCNC(=O)NC[C@@H]1[C@H](c2ccc(C3=CCCC3)cc2)[C@@H](CO)N1C(=O)CC,-
O=C(Nc1ccc2c(c1)[C@H]1C[C@H](CC(=O)N3CCOCC3)O[C@@H](CO)[C@H]1O2)Nc1ccccc1F,-
Cc1cccc(-c2ccc([C@@H]3[C@H]4CN(C(=O)c5ccc6c(c5)OCO6)CCCCN4[C@H]3CO)cc2)c1,-
CCC(=O)N1CCCCN2[C@@H](CO)[C@H](c3ccc(C#Cc4ccccc4F)cc3)[C@@H]2C1,-3.92
OC[C@@H]1[C@H](c2ccc(-c3ccccc3)cc2)[C@@H]2CN(Cc3ccccn3)CCCCN12,-3.03
O=S(=O)(c1ccccc1F)N1CCCCN2[C@H](CO)[C@H](c3ccc(-c4ccccc4)cc3)[C@@H]2C1,-
CCS(=O)(=O)N1CCCCN2[C@H](CO)[C@H](c3ccc(-c4ccc(C(=O)N(C)C)cc4)cc3)[C@H]2C1,-
COc1ccccc1-c1ccc([C@H]2[C@H](CO)N3CCCCN(Cc4ccncc4)C[C@@H]23)cc1,-8.05
COc1cccc(-c2ccc(C3[C@@H]4CN(C(=O)C5CCCCC5)C[C@H]3N4)cc2)c1 (stereo partly specified),-
CO[C@H]1CN(C)C(=O)c2ccc(NC(=O)Nc3cc(F)ccc3F)cc2OC[C@@H](C)N(C(=O)c2ccccn2)C[C@@H]1C,-
CS(=O)(=O)N1CC(=O)N2[C@H](C1)[C@@H](c1ccc(C#Cc3cccc(F)c3)cc1)[C@@H]2CO,-
O=C(c1ccccc1)N1CC(=O)N2[C@H](CO)[C@H](c3ccc(/C=C/c4ccccc4)cc3)[C@H]2C1,-8.4
COc1ccc(NC(=O)N2CC(=O)N3[C@H](CO)[C@H](c4ccc(/C=C/c5ccccc5)cc4)[C@@H]3C2)cc1,-
C[C@@H](NC(=O)C[C@@H]1C=C[C@@H](NS(=O)(=O)c2cccc(F)c2)[C@H](CO)O1)c1ccccc1,-
O=C(c1cnccn1)N1CC(=O)N2[C@H](C1)[C@H](c1ccc(-c3ccc(F)cc3)cc1)[C@@H]2CO,-
COc1cccc(C#Cc2ccc([C@H]3[C@@H](CO)N(C(=O)C4CC4)[C@H]3C#N)cc2)c1,-
O=C(c1ccccn1)N1CC(=O)N2[C@@H](CO)[C@@H](c3ccc(C#Cc4ccccc4)cc3)[C@@H]2C1,-20
SMILES,IDE exosite FP
COc1ccc(C#Cc2ccc([C@H]3[C@H](CO)N4C(=O)CN(C(C)=O)C[C@@H]34)cc2)cc1,-
C/C=C/c1ccc([C@@H]2[C@@H](CO)N3C(=O)CN(C(=O)c4ccncc4)C[C@@H]23)cc1,-
CCS(=O)(=O)N(C)C[C@@H]1N[C@H](CO)[C@@H]1c1ccc(-c2ccccc2F)cc1,-
COc1cccc(-c2ccc([C@H]3[C@H](CO)N4C(=O)CN(C(=O)C5CCCCC5)C[C@@H]34)cc2)c1,-5.6
CN(C[C@H]1[C@@H](c2ccccc2)[C@@H](CO)N1C(=O)C1CCC1)C(=O)c1ccncc1,-
C[C@H](O)C#Cc1ccc([C@@H]2[C@@H](CO)N3CCCCN(CC4CCOCC4)C[C@@H]23)cc1,-
COc1cccc(C#Cc2ccc([C@@H]3[C@H]4CN(C(=O)c5ccncc5)CC(=O)N4[C@H]3CO)cc2)c1,-
COCC(=O)N1[C@@H](C#N)[C@@H](c2ccccc2C2=CCCC2)[C@@H]1CO,-
